The results in this text go back to PubChem BioAssay (NCATS).

Results filed as inconclusive are left out. Activity calls are given as the source filed them. Calls follow the shape of the dose curve; as a rule, active = well fitted inhibition curve with a large enough effect; inconclusive = small, poorly fitted or top-dose-only effect; inactive = flat fitted curve, though single readings scatter.
Potency is read from the fitted curve at half-maximal effect.

Tested on in the first assay: not listed separately
As to the kind of experiment: Drug repurposing screens with cells derived from glioblastoma tumor samples (AID 1345199). Also: nearly all actives have a fitted effect of over 40% in size. Conditions: GBM patient neurospheres viability, ATP luminescence, 48 h; tumour line A. The method in brief: (§1)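 Four patient lines of CD133+ GBM neurospheres were screened at several concentrations; hits were retested in those lines plus three slower-growing GBM lines, using 48-hour treatment and ATP-based viability.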
As for `O=c1[nH]c2ccccc2n1CCCN1CCC(n2c(=O)[nH]c3cc(Cl)ccc32)CC1`, the Potency was 2.82 µM (active).

For the compound `CC(C)=CCOc1c2occc2cc2ccc(=O)oc12`, the Potency was 17.8 µM (active).

Regarding `Clc1ccc(CCC(Cn2ccnc2)Sc2c(Cl)cccc2Cl)cc1` (stereo unspecified), the Potency is 1.12 µM (active).

For the compound `C=C1C[C@@H]2[C@H](CC[C@]3(C)C(=O)CC[C@@H]23)[C@@]2(C)C=CC(=O)C=C12`, the Potency was 12.6 µM (active).

Consider `Clc1ccc(COC(Cn2ccnc2)c2ccc(Cl)cc2Cl)cc1` (stereo unspecified), for which the Potency is 2.24 µM (active).

Another assay relates to astro (control astrocytes). The description is as above. The conditions noted are these: viability, ATP luminescence, 48 h; series mostly up to 45.9 µM. The method, boiled down: as §1
`O=c1[nH]c2ccccc2n1CCCN1CCC(n2c(=O)[nH]c3cc(Cl)ccc32)CC1`: the Potency entry was “inactive”.

Turning to `C[C@]12CCC(=O)C(O)=C1CC[C@@H]1[C@@H]2CC[C@]2(C)C(=O)CC[C@@H]12`, the Potency entry is “inactive”.

Take `CC(C)=CCOc1c2occc2cc2ccc(=O)oc12`: the Potency entry was “inactive”.

For the compound `CCCC(C)(COC(N)=O)COC(=O)NC(C)C` (stereo unspecified), the Potency entry was “inactive”.

Take `c1ccc2c(c1)OCC(C1=NCCN1)O2` (stereo unspecified): the Potency was 15.8 µM (active).

In the case of `CO[C@]12CC[C@@]3(C[C@@H]1[C@](C)(O)C(C)(C)C)[C@@H]1Cc4ccc(O)c5c4[C@@]3(CCN1CC1CC1)[C@H]2O5`, the Potency was 31.6 µM (active).

Take `C=C1C[C@@H]2[C@H](CC[C@]3(C)C(=O)CC[C@@H]23)[C@@]2(C)C=CC(=O)C=C12`: the Potency result is “inactive”.

Take `COc1ccc(Cc2nccc3cc(OC)c(OC)cc23)cc1OC`: the Potency was 10 µM (active).

Consider `CC(=O)Nc1cc([As](=O)(O)O)ccc1O`, for which the Potency entry was “inactive”.

With `C#CCN(C)[C@H](C)Cc1ccccc1`, the Potency entry was “inactive”.

Turning to `Oc1ccc(Cl)cc1Cc1ccccc1`, the Potency was 35.5 µM (active).
